Structures are written as SMILES. Compounds without any hit were thinned out: in the full panel of roughly 79,000, 15% have a hit. Values without a mark were called inactive. Active and inactive are the calls of the source. Rule as the data show it: active = growth inhibition above about 70%; inactive = the rest. Where a SMILES comes first, the peptide text is derived from it. [ ]: non-standard residue; d: D form. The star is where a group is joined. Cbz = O=C(OCc1ccccc1)*; Nva = CCC[CH](N)C(=O)O

Consider 20 molecules from PubChem BioAssay (NCI).

Assay [1] can be described thus: NCI Yeast Anticancer Drug Screen. Data for the rad50 strain (AID 155).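 Also: 0% = growth of vehicle-only cultures of the same strain.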 To be noted: S. cerevisiae rad50 strain growth inhibition; at 50.0 µM; active compounds read high. The method, boiled down:
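Genetically altered yeast (DNA repair pathway); compound treatment; growth inhibition vs vehicle ctrl.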

The nature of assay [2]: NCI Yeast Anticancer Drug Screen. Data for the mec2-1 strain (AID 157). To be noted: S. cerevisiae mec2-1 strain, at 50.0 µM, active compounds read high. In a few lines:
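Compounds were applied to mec2-1 yeast cells. Their growth was then compared with that of vehicle-treated cultures to give growth inhibition.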

The nature of assay [3]: NCI Yeast Anticancer Drug Screen. Data for the sgs1 mgt1 strain (AID 161).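 Also: 0% = growth of cultures given vehicle only.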 To be noted: S. cerevisiae sgs1 mgt1 strain, at 50.0 µM, active compounds read high. In a few lines:
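Yeast cells carrying a defined DNA-repair defect were exposed to test compounds. Growth inhibition was measured relative to vehicle-treated controls.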

The nature of assay [4]: NCI Yeast Anticancer Drug Screen. Data for the cln2 rad14 strain (AID 165).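 Also: 0% = growth equal to vehicle treated cultures.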 To be noted: S. cerevisiae cln2 rad14 strain, at 50.0 µM, active compounds read high. In a few lines:
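Strain: cln2 rad14 yeast, altered in cell cycle control and DNA damage repair. Read-out: growth inhibition vs vehicle.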

The nature of assay [5]: NCI Yeast Anticancer Drug Screen. Data for the bub3 strain (AID 167). To be noted: S. cerevisiae bub3 mutant strain, at 50.0 µM, active compounds read high. The method, boiled down:
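Yeast carrying a defined mutation is treated with each compound, and growth is compared with that of vehicle-exposed cells to give inhibition.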

Assay [6] can be described thus: NCI Yeast Anticancer Drug Screen. Data for the mlh1 rad18 strain (AID 175). The settings on record: S. cerevisiae mlh1 rad18 strain growth inhibition; at 50.0 µM; active compounds read high. In a few lines:
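A repair-deficient yeast strain is exposed to test compound, and growth is scored relative to vehicle-treated controls.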

Regarding `CC(C)CCN(C=O)c1ccccc1`, the growth inhibition in assay [1] is 1.7%; in assay [2] it was 0.7%; in assay [3], 8.05%; in assay [4], 5.5%; in assay [5], -9.5%; in assay [6], 2.15%.
As for `CC(=O)OCC1OC(OC(C)=O)C(NC(=O)C[NH-])C(OC(C)=O)C1OC(C)=O.CC(=O)OCC1OC(OC(C)=O)C(NC(=O)C[NH-])C(OC(C)=O)C1OC(C)=O.[Cl][Pt+2][Cl]` (stereo not given), the growth inhibition in assay [1] is -2.75%; in assay [2] it was -19.4%; in assay [3], -5.85%; in assay [4] it was -42.9%; in assay [5], 1.7%; in assay [6], 21.9%.
For the molecule `O=C(NCCS(=O)(=O)N1C(=O)C2CCCN2C(=O)[C@@H]1Cc1ccccc1)OCc1ccccc1` (stereo not given in full), the growth inhibition in assay [1] was -4.35%; in assay [2], -0.55%; in assay [3], -4.35%; in assay [4], 19.4%; in assay [5] it was 5.8%; in assay [6], 26.1%.
`C#CC(C)(C)OC(=O)Nc1cccc(Cl)c1`: the growth inhibition in assay [1] is 12.8%; in assay [2] it was -11.3%; in assay [3], -16.1%; in assay [4] it was -8.35%; in assay [5], -20.6%; in assay [6], 10.7%.
Turning to `COc1cc(C2c3cc4c(c(OS(=O)(=O)O)c3CC3COC(=O)C32)OCO4)cc(OC)c1OC` (stereo not given), the growth inhibition in assay [1] is 6.3%; in assay [2] it was 3.5%; in assay [3], -18.9%; in assay [4], -14.4%; in assay [5], 15%; in assay [6], 7.4%.
Consider `COc1cc2c(cc1OC)-c1cc3cc(OC)c(OC)cc3c(C)[n+]1CC2` (tested in a mixture with another compound), for which the growth inhibition in assay [1] is 6.25%; in assay [2], 0%; in assay [3] it was 11.9%; in assay [4], 19.4%; in assay [5], 11.4%; in assay [6] it was -66.8%.
Turning to `CC(C)=CCC/C(C)=C/Cn1c(=O)cc[nH]c1=O`, the growth inhibition in assay [1] was 10.7%; in assay [2], -6.9%; in assay [3], -15.8%; in assay [4], -107%; in assay [5], 2.15%; in assay [6], -0.1%.
`Nc1ccc(S(=O)(=O)O)cc1Cl`: the growth inhibition in assay [1] was -12.5%; in assay [2], -12%; in assay [3], -5.25%; in assay [4] it was -9.9%; in assay [5] it was -10.4%; in assay [6], -3.5%.
For `O=[N+]([O-])c1ccc(N/N=C2/CC(c3ccccc3)C(c3ccccc3)=C2Cl)c([N+](=O)[O-])c1` (stereo not given), the growth inhibition was 26.2% in assay [1]; 15.6% in assay [2]; 9.45% in assay [3]; 24.4% in assay [4]; -1.75% in assay [5]; 15.7% in assay [6].
Regarding `CC(C)NNC(=O)c1ccc(N)cc1`, the growth inhibition in assay [1] was 16.1%; in assay [2], 6.05%; in assay [3], 4.55%; in assay [4] it was 6.55%; in assay [5], 4.8%; in assay [6], 6.35%.
Consider `COc1cc(OC)c(N=Nc2c(O)n(C)c(=O)n(C)c2=O)cc1Cl`, for which the growth inhibition in assay [1] is 6.45%; in assay [2] it was -17.8%; in assay [3] it was 14.6%; in assay [4], 3.85%; in assay [5], 10.6%; in assay [6], 1%.
Turning to `COc1cc(/C=C/C(C)=O)ccc1OP(=O)(O)O`, the growth inhibition in assay [1] was -22.4%; in assay [2], -24.4%; in assay [3] it was -29.8%; in assay [4], 0.1%; in assay [5] it was -32.1%; in assay [6], 7.65%.
Consider `CCc1cccc(NC(=O)c2cc(/C=C/c3ccccc3)[nH]c(=S)n2)c1`, for which the growth inhibition in assay [1] was -15.9%; in assay [2], -19.4%; in assay [3], 6.95%; in assay [4], -1.85%; in assay [5], -6.85%; in assay [6], -12.1%.
Regarding `CCCC(NC(=O)OCc1ccccc1)C(=O)NC(C(=O)O)C(C)CC` (stereo not given) (Cbz-[Nva]-Ile-OH; configuration not given here), the growth inhibition in assay [1] was 26.3%; in assay [2], 12.4%; in assay [3], 2.75%; in assay [4], 29.1%; in assay [5] it was 4.55%; in assay [6], 9.6%.
Regarding `CN(c1ccccc1)c1cc2nc3ccccc3nc2cc1O`, the growth inhibition in assay [1] was 15.3%; in assay [2], 17.4%; in assay [3] it was 4.3%; in assay [4], 14.3%; in assay [5], 2%; in assay [6], -1.6%.
Take `CNc1nc(N(C)C)nc(N(C)C)n1`: the growth inhibition in assay [1] was 25.2%; in assay [2], 16.9%; in assay [3], 15.6%; in assay [4], 28.9%; in assay [5], 26.8%; in assay [6], 26.6%.
For the molecule `O=C1c2ccccc2-c2nc(-c3cccs3)cc3c2c1nc1ccccc13`, the growth inhibition in assay [1] was 41.2%; in assay [2], 21.4%; in assay [3] it was 29.1%; in assay [4], 21.9%; in assay [5], 25%; in assay [6], 36.2%.
As to `CN(C)CC1(Cc2ccccc2)CCC(Cc2ccccc2)C1=O` (stereo not given), the growth inhibition in assay [1] is 85.5% (active); in assay [2], 63.4%; in assay [3] it was 85.3% (active); in assay [4] it was 54%; in assay [5], 45.6%; in assay [6], 86.3% (active).
As to `COc1cc(C)nc2ccc(Cc3ccc4nc(C)cc(OC)c4c3)cc12`, the growth inhibition in assay [1] is 6.75%; in assay [2], 6.8%; in assay [3] it was -3%; in assay [4] it was -14.2%; in assay [5], 7.4%; in assay [6] it was 25.6%.
In the case of `C=C(Br)CN=CN(C)C`, the growth inhibition in assay [1] is 23.6%; in assay [2], 1.35%; in assay [3], 10.9%; in assay [4] it was 1.35%; in assay [5], -10.1%; in assay [6], 23.1%.
